The labels stand for the following.
B1: ENSMUSG00000029028.98|Lrrc47 (ssRNA)
RNA: GGGAGUUCUACAGUCCGACGAUCGCUUCGAUAUCCGCAUGCUAUGUGGGUGUGCUGUAGAUUCUGUGUAACUGGUUCUUUGCUGUUUCUCUGGGUGUUUUAAGGUGUCUGCUUUUGUCCAGGUGACUGUGGUAAUGUGAGUUUGCAUCAUCAUCAUAGCUCCAAUGUGACUCUCCUGUCUCCUGUCCUCAUGGAUCACUCAGUAACUGCUGGGGAUGUUCUGAAUCAUGUGGCCUGUGGCCGUGCUGGAGAGUCAGGUUGAACGCAGGCAUUCUAUUGAACAGUAUUUAUUUUUCUACAACAUCUCUUGCGGUCGCACUAGUGUGGAAUUCUCGGGUGUCAAGG
B2: ENSMUSG00000090935.301|Synj2bp|248:252 (ssRNA)
RNA: GGGAGUUCUACAGUCCGACGAUCGCUUCGAUAUCCGCAUGCUAGCCUUAGUUGCUAUUUUACAGUACUGUUAAAGGAUCCAUUGGCAUGGGAUGGGAAGCAGCAGGGCCCAAUCAACCAUCAAGACAUCUGAAAAAGAUCAUGUCUCAAGGUGGCACUUGAGCCUUCAAAACUGCUUAACAAUUCUCAGUUUCUAGUGUCAGACAAAAAGCCUAAGGGAAGGAACUGCCCUCCUGGUAGGAUGGACCUGAAUCAGCCUGCUUCUGACUGAGUUAGGAUGAGAAGGCAUUGCAUACGGUUUUCUCUCUUGCGGUCGCACUAGUGUGGAAUUCUCGGGUGUCAAGG
B3: ENSMUSG00000032194.203|Kank2 (ssRNA)
RNA: GGGAGUUCUACAGUCCGACGAUCGCUUCGAUAUCCGCAUGCUACUGCACCUUUCUCUAACUGGGGUUCCUUUCUGGCCCCAGGAUCUCAGUGUGGUUCGUGGGGGGAUUUUGUUGUUGUUUCUUUGUUUCUUUUCUUCAUAAAGAAGAAAAAGGAAACAACUUCUAGAUGUGCCUUGCGAUAGGGAGGACUUUGUCCUCUCAAGUCUCCCUGUCGUAUCCAGAUCACAGCUGAACCCACUGGGCCUUGGCGCCAAACCUCAGCAGGGCAGCAUUGAGACUCAUGGACUAAAGGAAAGUGUUCACUCUUGCGGUCGCACUAGUGUGGAAUUCUCGGGUGUCAAGG
B4: ENSMUSG00000043670.75|Diras1|97:102 (ssRNA)
RNA: GGGAGUUCUACAGUCCGACGAUCGCUUCGAUAUCCGCAUGCUAUUUGAUCCCUGUGGAUCUGAAAACAGGGACCUGGCUAAGGAACUGCUCAUCCCAGUCAGGCCCAGAGAGGUUACCUUGCCUCUCCAUCUCUGUCCCACACACCCCAGCCAUGCCCACUGUCCCUGUCCCUCACAUUCUAUCACUGUGACCUCUGGGGAGUGCCCAUUGACCUCAUCUUCCUUCACUAAUAUCUUAUUUCUUUCACCUGAUCCUGUCCUUUCCCCGUGACCUCUGACCUGUGGCCUUCCCUGGGUCCAGAACUCUUGCGGUCGCACUAGUGUGGAAUUCUCGGGUGUCAAGG
B5: ENSMUSG00000061578.22|Ksr2|4:9;112:122;211:217;222:226 (ssRNA)
RNA: GGGAGUUCUACAGUCCGACGAUCGCUUCGAUAUCCGCAUGCUAACCACACACAUGACGUCACAGAGGCUGUCCACACCUUCGACUUGUACCCCGUUACUCAGGCACGAUCAGGGACCACUCAACUAGGACCAAACUGGGCCAGAGAGGGUCCCAACACACCACACAAGGAGCCACAGACUGAGCACACCACCUCGGACUGUGGAGACCAAGACACAUGCCCAGUGGGCAGACUCAGACUCACACGCUGGACCACACACACCGCAACACACUACACAUGGACAGGGCCAACUGCUAUCCUUCUGCUCUUGCGGUCGCACUAGUGUGGAAUUCUCGGGUGUCAAGG
B6: ENSMUSG00000031028.295|Tub (ssRNA)
RNA: GGGAGUUCUACAGUCCGACGAUCGCUUCGAUAUCCGCAUGCUAUCCCAGGUUGGACACUCGACGAAAGGCACACCUGCUGCAGCAGGUUCUGACACACCUGAGCCAUACAUUGCCAUCAGAGAACCCUCAGCGAGGUAGCCUUUGUUUACAGUCUAGUUUCUAGAGGGCAGUAGGACUUCCAUGCUGGGGCUGGCCUAUCUCCUGAUGAAAGAUUACAGUGCCAUCUCCUUCCCAUAGUUCUGUGUCUGCCCUCCCUCCCUGACUUUAUAGGGAGAAAUCUCCUGACAUUAGAGGUGAUAGAACUCUUGCGGUCGCACUAGUGUGGAAUUCUCGGGUGUCAAGG
B7: ENSMUSG00000031028.549|Tub (ssRNA)
RNA: GGGAGUUCUACAGUCCGACGAUCGCUUCGAUAUCCGCAUGCUAAUAGAUGGACAGCCUGGUUUCCCUUCUCAGCAGUCCUGGCCUCCCCUUCUCUGUAUUCCUUGCCCCAGCUACGAUAUCCUCAUGGGAUUUCAGGAUGCCAGGUGCCAUCAAAGCAUGCUUUUUUGUGGUGCCUAGCACUGUGACUGGGGCCCAACUGCCCUGCAGAGUUGGGACCUUGCACUGCCCUAGACCCUGGCUUUAGAUCUGCUUCAGUCUCCAGAACAGGCUAUGGGAUAGAUUUUUCUUUCAGUUUAUGGCCACUCUUGCGGUCGCACUAGUGUGGAAUUCUCGGGUGUCAAGG
B8: ENSMUSG00000061578.336|Ksr2 (ssRNA)
RNA: GGGAGUUCUACAGUCCGACGAUCGCUUCGAUAUCCGCAUGCUAGGAGUGACCAGUCACCUGCCUCCCAGGGUUCUGCCUUGCCCUUAAGCUAGGGUCCUUCAAGCAUCCACAGACUUAGAGUGUGGUGGUAACAUGCUUGUAAUCCUGGCACUCUGGAGGCUGAGGCAGGAGGAUAACAAGUCUAGACUAUAUAUGAUUUCUGAGGGUCUGUUAGUGAAUAAGUACCUGGAUGACAUGGGACAAGUCCCAGCCUUCCCUGCUCCUGCGCUGCUCUUCCUCUUAUGGGAUAGGGUCUAGGUCAACUCUUGCGGUCGCACUAGUGUGGAAUUCUCGGGUGUCAAGG
B9: ENSMUSG00000061578.503|Ksr2 (ssRNA)
RNA: GGGAGUUCUACAGUCCGACGAUCGCUUCGAUAUCCGCAUGCUAGGGAUUAAAGGUGUGUACCACCAUUGCAAUCUUGAACUCUUGACCAAUAGAAAUCCUAGACUAGUGUUGCUAGGCAACUGACUGUAUUCAGGACACCCAGGGUGGGAGGUGGAUGGAGCUCUUGCCUAACACACACCAAGCCCCAAGUUCCAUCCCCAGUCCCACACAAACCAGAUAUGAUGGUGUGUGCCUAUGUCCCCCACACACGAGAGAGCUGGAGGCAGGAGGAUCAGAAGUUCAGGGCCAUCCUUAAUCAUACACUCUUGCGGUCGCACUAGUGUGGAAUUCUCGGGUGUCAAGG

The full ranking holds about 9,900 sequences; the median of “r (bound/input frequency ratio)” is about 0.7, and the highest 2% start at about 6.5. Many of the other results were omitted from the sample, so the highest values are more common in it than they were.

TDP-43, sequence (Q13148 whole entry): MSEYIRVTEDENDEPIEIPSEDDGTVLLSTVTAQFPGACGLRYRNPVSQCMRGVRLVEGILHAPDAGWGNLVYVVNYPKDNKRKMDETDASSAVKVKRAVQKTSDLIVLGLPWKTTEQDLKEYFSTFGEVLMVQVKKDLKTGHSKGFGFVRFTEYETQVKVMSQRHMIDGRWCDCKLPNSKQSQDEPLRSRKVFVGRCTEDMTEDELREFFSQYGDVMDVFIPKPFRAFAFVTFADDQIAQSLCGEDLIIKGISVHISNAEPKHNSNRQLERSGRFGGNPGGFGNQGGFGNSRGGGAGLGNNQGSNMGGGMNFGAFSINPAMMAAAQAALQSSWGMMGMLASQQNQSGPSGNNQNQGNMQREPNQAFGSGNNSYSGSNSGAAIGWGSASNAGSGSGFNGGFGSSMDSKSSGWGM

The experiment has as its target TDP-43 (Homo sapiens, UniProt Q13148 1-414). The experiment is described as follows: RNA Bind-n-Seq with designed 260-mer pool; 25 mM Tris-HCl, 150 mM KCl, 3 mM MgCl2, BSA (printed 500 mg/mL), 20 units/mL SUPERase IN; pH not stated; 500 nM RNA pool, 1 h, 4 C; TDP-43 5, 50, 500 nM; high values mean tight binding. Conditions: protein: recombinant; tags: SBP (GST cleaved off with PreScission; pGEX-GST-SBP). The essentials: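 Binding (R) is the ratio of each oligo's mapped-read-normalized abundance in the bound fraction to its abundance in the input. To obtain it, SBP-tagged recombinant TDP-43 (5, 50 or 500 nM) on streptavidin beads was incubated with 500 nM of an in vitro-transcribed 260-nt 3′ UTR oligo pool for 1 h at 4 °C in 25 mM Tris-HCl, 150 mM KCl, 3 mM MgCl2, BSA and SUPERase IN. The RNA retained after washing was released with biotin, then reverse transcribed, amplified by PCR and sequenced.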
As for B1, the binding signal is 1.29 R (bound/input frequency ratio).
With B2 the figure was 0.248 R (bound/input frequency ratio).
With B3 the figure was 0.26 R (bound/input frequency ratio); with B4, 2.78 R (bound/input frequency ratio); with B5, 1.84 R (bound/input frequency ratio).
With B6 the figure was 0.563 R (bound/input frequency ratio); with B7, 0.419 R (bound/input frequency ratio).
Take B8: the binding signal was 0.934 R (bound/input frequency ratio).
As for B9, the binding signal was 1.74 R (bound/input frequency ratio).

Source of the values: publication PMC12864922, “TDP-43 directly inhibits mRNA accumulation in neurites through modulation of mRNA stability”.
